# Bioassay records: PubChem BioAssay, National Center for Advancing Translational Sciences (NCATS)
# GLS inhibitor: qHTS for Inhibitors of Glutaminase (GLS) | GLS enzymatic activity, qHTS titration | Potency, µM (titrated, usually from 45.5 µM), for inactives: at the highest dose activity change, negative = inhibition, actives largely listed as inhibitors | hit rate 0.21% among 410,000 | Glutaminase kidney isoform, mitochondrial (Homo sapiens), O94925 | AID 624170, 2012; note: % is set by controls: 0 for no effect and ±100 for the full control effect
#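 Enzyme dispensed in phosphate buffer (45 mM, pH 8.2, 0.02% Tween-20), compounds pinned in, then 1 mM L-glutamine solution and the glutamate oxidase–HRP–Amplex Red mix added; fluorescence read immediately and again after 30 min at room temperature.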
# BCR signal inh: qHTS Assay to Find Inhibitors of Chronic Active B-Cell Receptor Signaling; hit rate 0.05% among 340,000; AID 493014, 2011; Potency, µM (top dose mostly 46.1 µM), inactives show at the highest dose activity change, negative = inhibition, hits mostly inhibitors; ABC-DLBCL IkBa-CBG/CBR reporter, luminescence ratio, 4 h; active = well fitted inhibition curve with a large enough effect in the signal ratio, with a control signal flat, not every such curve was filed as active; inconclusive = small, poorly fitted or top-dose-only effect, or effect the other way, or a change in a side signal; the % refers to the signal ratio;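 note: plate controls were basal doxycycline-induced cells for no effect and cells given 10 µM MG132 for full effect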
#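 Compounds up to 46 uM were incubated four hours with TMD8 cells whose green CBG68 luciferase is fused to IkappaBalpha; red CBR luminescence normalised the signal, and concentration-effect curves were fitted to fusion, red and ratio data.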
# Pin1 inhibitor: qHTS Assay to Find Inhibitors of Pin1; Potency, µM (highest dose often 115 µM), for inactives: top-dose activity, negative = inhibition, actives largely listed as inhibitors; Peptidyl-prolyl cis-trans isomerase NIMA-interacting 1 (Homo sapiens), Q13526; AID 504891, 2011; hit rate 0.009% among 390,000; Pin1 FP peptide displacement, HiFluor488, 10 min; active = well fitted inhibition curve with a large enough effect in the polarisation, with a control signal flat, not every such curve was filed as active; inconclusive = small, poorly fitted or top-dose-only effect, or effect the other way, or a change in a side signal; inactive = no such curve, though single readings can be large or run the other way; the % refers to the polarisation; note: % is set by controls: 0 for no effect and ±100 for the full control effect
# Target sequence (Q13526 whole entry, looked up): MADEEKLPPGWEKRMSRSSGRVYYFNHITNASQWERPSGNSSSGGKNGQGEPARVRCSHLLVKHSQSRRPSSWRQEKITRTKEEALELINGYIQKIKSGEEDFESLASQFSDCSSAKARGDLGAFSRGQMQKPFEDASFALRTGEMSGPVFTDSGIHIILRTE
# PGK inhibitor: qHTS Assay to Find Inhibitors of Phosphoglycerate Kinase | Potency, µM (series often up to 57.5 µM), without a hit: at the highest dose activity change, negative = inhibition, hits mostly inhibitors | hit rate 0.043% among 380,000 | PGK/GAPDH coupled, Kinase-Glo luminescence, 60 min; note: % is set by controls: 0 for no effect and ±100 for the full control effect; nearly all actives have a fitted effect of over 60% in size
#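 Recombinant glycosomal PGK reaction used 1,3-bisphosphoglycerate generated in-well by GAPDH (100nM final) in 100mM TEA pH 7.6, 5mM MgCl2, 0.01% Tween-20. After 60 minutes at room temperature, ATP was read by Kinase-Glo Plus luminescence end-point.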
# Tb PFK inh-1: qHTS Assay to Find Inhibitors of T. brucei phosphofructokinase; ATP-dependent 6-phosphofructokinase (Trypanosoma brucei brucei), O15648; T. brucei PFK, ADP-Glo luminescence; Potency, µM (titrated, usually from 57.5 µM), inactives show at the highest dose activity, negative = inhibition, actives largely listed as inhibitors; hit rate 0.17% among 330,000; AID 485367, 2010;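 note: 0% = uninhibited 1x PFK enzyme wells and -100% = no-enzyme wells; nearly all actives have a fitted effect of over 60% in size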
#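 In TEA buffer at pH 8.0 with 5 mM MgCl2, enzyme (1.25 nM) converted F6P (0.5 mM) and ATP (0.1 mM) for 45 min at room temperature. ADP product was read by luciferase luminescence.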
# B2AR arrestin: qHTS assay of beta-arrestin-biased ligands of beta2-adrenergic receptor; Beta-2 adrenergic receptor (Homo sapiens), P07550; AID 492947, 2010; hit rate 0.02% among 330,000; beta-arrestin recruitment to beta2AR, cell-based reporter; Potency, µM (series often up to 46.1 µM), for inactives: top-dose activation, most hits filed as activators;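 note: 0% = DMSO controls and full agonism = EC100 isoproterenol or metaproterenol; nearly all actives have a fitted effect of over 65% in size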
# Target sequence (P07550 whole entry, looked up): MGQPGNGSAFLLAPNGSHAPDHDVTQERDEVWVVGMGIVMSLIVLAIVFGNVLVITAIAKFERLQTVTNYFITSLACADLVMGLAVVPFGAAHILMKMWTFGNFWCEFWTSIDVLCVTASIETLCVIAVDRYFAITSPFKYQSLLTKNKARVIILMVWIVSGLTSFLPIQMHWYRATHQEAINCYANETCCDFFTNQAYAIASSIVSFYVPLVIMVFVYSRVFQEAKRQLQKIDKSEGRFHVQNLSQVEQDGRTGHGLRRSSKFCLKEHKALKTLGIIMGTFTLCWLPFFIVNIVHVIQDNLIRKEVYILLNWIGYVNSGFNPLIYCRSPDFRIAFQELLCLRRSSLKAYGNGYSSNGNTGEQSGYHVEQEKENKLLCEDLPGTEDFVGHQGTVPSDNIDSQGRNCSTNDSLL
# Tb PFK KinaseGlo: Tb PFK orthogonal confirmatory assay using ATP depletion (Kinase-Glo Plus) as an alternative measure of Tb PFK activity: Hit Validation | hit rate 47% among 1,100 | shares compounds with Tb PFK inh-1 | Potency, µM (top dose mostly 57.5 µM), for the others: at the highest dose inhibition | Tb PFK enzyme, ATP depletion, Kinase-Glo Plus luminescence | AID 504636, 2011; calls by dose curve; note: nearly all actives have a fitted effect of over 60% in size
# Tb PFK inh-2: Inhibitors of T. brucei phosphofructokinase: Hit Validation | shares compounds with Tb PFK inh-1 | purified T. brucei PFK, ADP-Glo luminescence, 45 min | Potency, µM (series often up to 57.5 µM), inactives show top-dose activity change, negative = inhibition, most hits filed as inhibitors | hit rate 41% among 1,100;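 note: plate controls were full PFK enzyme control for no effect and no enzyme control for full effect; nearly all actives have a fitted effect of over 60% in size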
# Active calls of the source: *; i = inactive; u = inconclusive; x = no result given; [ ] = remark or other dose. Compounds with a hit are over-represented: about 0.42% of the library has one in this group of screens. Unless noted, calls come from the whole dose curve; as a rule, active = well fitted curve in the direction sought with a large enough effect; inconclusive = small, poorly fitted or top-dose-only effect, or another doubt; inactive = no such curve, though single readings can be large; an effect the other way counts as inactive or inconclusive. Potency is the fitted concentration of half-maximal effect.
SMILES,GLS inhibitor,BCR signal inh,Pin1 inhibitor,PGK inhibitor,Tb PFK inh-1,B2AR arrestin,Tb PFK KinaseGlo,Tb PFK inh-2
S=C(NCc1ccco1)N1CCN(c2cccc(Cl)c2)CC1,10%,3%,21%,1%,u,1%,24µM*,u
O=C(Cc1ccc(Cl)c(Cl)c1)NCC1(N2CCOCC2)CCCCC1,9%,6%,u,4%,-21%,0%,x,x
CCOCCSc1nc2c(c(-c3cccs3)c1C#N)CC/C2=C/c1cccs1,-1%,-3%,u,4%,-3%,0%,x,x
O=C(c1cc(C(=O)NCc2ccc(Cl)cc2)c(=O)n(Cc2ccc(Cl)cc2)c1)c1cc(F)ccc1O,2%,10%,16%,3%,-1%,-2%,x,x
O=C(/C=C/c1ccco1)NCc1ccco1,5%,-11%,-4%,-25%,u,0%,21µM*,u
Clc1cccc2c3c([nH]c12)CCNC3,-11%,16%,8%,i,u,0%,u,u
Cc1cccc2c1-c1sc(C(=O)Nc3ccccc3N3CCN(C)CC3)cc1CO2,-8%,u,3%,-2%,-10%,0%,x,x
COc1cc(/C=C/c2[nH]c(=O)[nH]c(=O)c2[N+](=O)[O-])cc([N+](=O)[O-])c1O,u,8%,u,x,u,0%,-25%,u
O=C(COC(=O)CCOc1ccccc1)NCc1ccco1,-8%,-1%,u,-12%,u,0%,u,u
O=C1NC(=O)N(Cc2ccccc2)C(=O)/C1=C\C=C\c1ccco1,u,u,u,10%,-22%,-1%,x,x
O=C(CSc1ccccc1)Nc1ccc(S(=O)(=O)Nc2ncccn2)cc1,10%,-10%,-4%,-1%,u,0%,u,-13%
COCc1cc(/C=N\NC(=O)Cc2ccc(Cl)cc2)ccc1OC,7%,u,-4%,i,21µM*,5%,u,u
C/C=C(\CC)C(=O)NC(N)=O,-5%,x,x,x,x,x,x,x
Cc1cc(C)cc(C(=O)OC2CC3CCC(C2)N3C)c1 (configuration not stated),1%,x,x,x,x,x,x,x
COc1ccc(N2CCN(C(=O)CSc3nnc(CNc4ccccc4)o3)CC2)cc1,44%,-1%,-3%,-6%,u,0%,19µM*,30µM*
CCNC(=O)C1CCCc2c1[nH]c1ccc(Cl)cc21 (configuration not stated),0%,24%,0%,0%,u,0%,12µM*,21µM*
O=c1oc(Cl)c(Cl)c2ccccc12,28%,4%,4%,-8%,-5%,0%,x,x
C/C=C\C=C/C(=O)Nc1cccc(C2=NOC3(C2)C[C@@H](C(N)=O)N(C(=O)/C=C/C=C\C)C3)c1 (some centres not stated),11µM*,-10%,-11%,u,5.4µM*,0%,u,u
COC1CC(=C(c2cccs2)c2cccs2)C[N+](C)(C)C1 (configuration not stated),0%,x,x,x,x,x,x,x
Nc1ccc([N+](=O)[O-])cc1O,41%[99.4 µM],x,x,x,x,x,x,x
COc1cc(OC)cc(C(=O)Nc2ccc(N3CCN(C(=O)c4cccs4)CC3)cc2)c1,6%,u,7%,8%,-22%,0%,x,x
CCOC(=O)NC(C)(C)Cc1ccc(Cl)cc1,-20%,x,x,x,x,x,x,x
NC(=O)c1cn(C2CCCCC2)c2ccccc2c1=O,-5%,-2%,-7%,-2%,0%,0%,x,x
Oc1cc2c(cc1C(c1ccc(Cl)c(Cl)c1)N1CCCC1)OCO2 (configuration not stated),-1%,3%,u,7%,21µM*,0%,u,u
O=[N+]([O-])c1ccc(O)c([N+](=O)[O-])c1,-7%,x,-11%,-7%,x,x,x,x
SMILES,GLS inhibitor,BCR signal inh,Pin1 inhibitor,PGK inhibitor,Tb PFK inh-1,B2AR arrestin,Tb PFK KinaseGlo,Tb PFK inh-2
O=C1NC(c2cc3ccccc3nc2Cl)Nc2ccccc21 (configuration not stated),20%,4%,9%,2%,-5%,0%,x,x
CCN(CC)c1ccc(NC(=O)CSc2ccsc2[N+](=O)[O-])c(C)c1,5%,9%,u,-10%,u,0%,u,-27%
O=[N+]([O-])c1ccc(NCc2ccccc2)nc1,-3%,5%,-3%,-8%,u,0%,u,u
CC1=C(C(=O)Nc2ccccc2C(F)(F)F)C(c2ccc(C)s2)NC(=S)N1 (configuration not stated),-3%,-14%,7%,5%,u,-1%,5%,4%
O=C(NN=Cc1ccc(N(CCCl)CCCl)cc1)c1cccnc1,3%,x,u,1%,x,x,x,x
O=C(Cc1ccc(Br)cc1)N/N=C/c1ccc(-c2cccc(C(=O)O)c2)o1,-1%,u,-17%,-13%,11µM*,-1%,11µM*,12µM*
CCc1nnc(NS(=O)(=O)c2ccc(NC(=S)NC(=O)/C=C/c3ccc(OC)cc3)cc2)s1,24%,-4%,-13%,u,u,0%,u,u
Nc1nc(N2CCN(c3cccc(Cl)c3)CC2)n[nH]1,u,-3%,-1%,3%,27µM*,0%,u,-25%
CC(=O)NS(=O)(=O)c1ccc(NC(=O)c2cccn(Cc3ccc(Cl)cc3)c2=O)cc1,u,x,3%,-5%,x,x,x,x
CCOP(=O)(C1=C(O)C(=O)C(C(C)(C)C)=CC1=O)c1ccccc1 (configuration not stated),28%,6%,u,5%,1%,0%,x,x
O=C(NCc1cccnc1)c1c[nH]c2cc3c(cc2c1=O)OCCO3,-16%,u,1%,i,3%,0%,x,x
